ELG1 DNA repair – blocks ELG1-dependent DNA repair in HEK293T cells. HEK293T ELG1-luciferase reporter, luminescence, 16 h; DNA damage induced by 5-fluorouridine. 2.3% of 330,000 active. Potency, µM (series often up to 46.1 µM), for inactives: at the highest dose activity change, negative = inhibition, actives largely listed as inhibitors; also: potency is read from the fitted curve at half-maximal effect; nearly all actives have a fitted effect of over 55% in size
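HEK293T cells expressing luciferase-tagged ELG1 (2,000/well) received 5-Fluorouridine plus compound or DMSO for 16 hr at 37 °C. Luciferase was read by ONE-Glo luminescence after 30 min at room temperature.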
IL-1B inflam inh – blocks inflammasome-driven IL-1 beta release; activity change, % at 57.5 µM; AID 743279; 4.7% of 360,000 active; THP-1 LPS/ATP IL-1B secretion, AlphaLISA, 16 h; active compounds read low; in the data active = activity change below about -50%; inconclusive = mostly about -30% to -49%
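Secreted IL-1B measured by AlphaLISA bead assay after 16 h compound exposure of THP-1 cells; compounds (final up to 57.5 uM) added 1 h before LPS (250 ng/mL) and ATP (1.25 mM) stimulation; lower signal means less secretion.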
DT40 TDP1 CPT – DT40-hTDP1 cell growth loss with CPT | AID 686979 | Potency, µM (titrated, usually from 46.2 µM), for inactives: at the top dose activity change, negative = growth inhibition, most hits filed as inhibitors | chicken DT40 Tdp1-/-;hTDP1 cells + 20 nM CPT, ATP luminescence, 48 h | 12% of 420,000 active; also: potency is read from the fitted curve at half-maximal effect; nearly all actives have a fitted effect of over 55% in size
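Cell growth measured by CellTiter-Glo luminescence after a minimum 48 h, 37 C compound exposure with 20 nM CPT in Tdp1-knockout DT40 cells stably expressing hTDP1, seeded 400/well; qHTS titration format.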
HT1080 IDH1KD tx – HT-1080 IDH1 knockdown cell toxicity (counter line); HT-1080 IDH1 knockdown viability, ATP luminescence, 48 h; Potency, µM (series often up to 46.1 µM), for the others: at the highest dose activity, negative = toxicity, most hits filed as cytotoxic; 2% of 360,000 active;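 also: potency is read from the fitted curve at half-maximal effect; 0% = DMSO wells and -100% = cell-free medium wells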
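After a 2 h attachment period, IDH1KD HT-1080 cells took pin-transferred compound for 48 h at 37 °C; ATP-based luminescence after 10 min room-temperature reagent incubation reported viability.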
TDP1 cell noCPT – qHTS for Inhibitors of human tyrosyl-DNA phosphodiesterase 1 (TDP1): qHTS in cells in absence of CPT | DT40 Tdp1-/- hTDP1 cells, no CPT, ATP luminescence, 48 h | Potency, µM (titrated, usually from 46.2 µM), inactives show at the highest dose activity change, negative = growth inhibition, most hits filed as inhibitors | 15% of 420,000 active; also: potency is read from the fitted curve at half-maximal effect; nearly all actives have a fitted effect of over 55% in size
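Cells were dispensed at 400 per well, compounds added by pin tool, plates incubated ≥48 hr at 37 °C, then CellTiter-Glo added for 30 min at room temperature before luminescence reading. Line: DT40 Tdp1-/- complemented with hTDP1; camptothecin omitted.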
HT1080-NT tox – kills 2HG-producing HT-1080-NT fibrosarcoma cells; HT-1080-NT fibrosarcoma viability, CellTiter-Glo ATP luminescence, 48 h; Potency, µM (titrated, usually from 46.1 µM), for inactives: top-dose activity, negative = less viability, usual class: cytotoxic; 1.6% of 360,000 active;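 also: NT is the 2HG producing partner of a matched IDH1 knockdown line; potency is read from the fitted curve at half-maximal effect; 0% = DMSO-treated cells and -100% = media-only wells without cells; nearly all actives have a fitted effect of over 55% in size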
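Luminescent CellTiter-Glo readout after 48 hours of compound exposure at 37 degrees C defined viability of HT-1080-NT cells. Activity was normalized to DMSO wells and cell-free media wells; concentration-response curves were fitted and assigned curve classes.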
* marks the source's active call; other numbers are inactive results; ? = inconclusive; . = no result given; ! = not confirmed by another sample; [ ] = dose if it differs, or a comment. The list is not random: actives were taken first. Their share in the collection is about 19%. Unless noted, calls follow the shape of the dose curve; as a rule, active = well fitted curve in the direction sought with a large enough effect; inconclusive = small, poorly fitted or top-dose-only effect, or another doubt; inactive = no such curve, though single readings can be large; an effect the other way counts as inactive or inconclusive. Unless noted, % is scaled to controls: 0 for no effect and ±100 for the full control effect.

SMILES	ELG1 DNA repair	IL-1B inflam inh	DT40 TDP1 CPT	HT1080 IDH1KD tx	TDP1 cell noCPT	HT1080-NT tox
COCCn1c(=O)c(C)nc2cnc(OC)nc21	.	.	3%	.	23%	.
CC(C)Cc1nc2oc3c(NCc4cccnc4)ncnc3c2c2c1CCC2	?	26	-25%	-15%	-11%	2%
N#C/C(=C\c1c[nH]c2ccccc12)C(=O)NC1CC1	?	?	-15%	-7%	-20%	-5%
O=c1[nH]c(SCc2nc3ccccc3n2Cc2ccccc2)nc2ccccc12	?	4	-26%	-15%	-21%	-12%
Cc1ccc(S(=O)(=O)NC(=O)C2CCCCC2)cc1	6%	9	-1%	-5%	10%	7%
O=S1(=O)N=C(Nc2nc3c(s2)CCCC3)c2ccccc21	?	5	6.5µM*	-16%	5.2µM*	-19%
O=C(NCC1CC1)c1ccc2nc(-c3ccoc3)c(-c3ccoc3)nc2c1	.	.	?	.	11µM*	.
Cc1ccccc1C1(CC(=O)N2CC3CC4CC(C3)CC2C4)CC(=O)N(Cc2cccnc2)C1=O (centres undefined)	.	.	-8%[9.04 µM]	.	?	.
COc1cnc(-c2ccccn2)nc1Sc1ccc(C)cc1	23µM*	27	5.2µM*	?	3.3µM*	?
N#C/C(=C\c1c[nH]c2ccccc12)C(=O)NC1CCCC1	?	0	16µM*	2%	16µM*	-15%
CCCCn1c(=N)c(S(=O)(=O)c2ccc(C)cc2)cc2c(=O)n3cc(C)ccc3nc21	.	.	-5%	.	1%	.
Cc1cnc(CNc2nc(-c3ccc4c(c3)OCO4)nc3ccccc23)cn1	.	.	-20%	.	-19%	.
Cc1c(C(=O)N2c3ccccc3Sc3ccccc32)cccc1[N+](=O)[O-]	?	-14	?	-30%	26µM*	-21%
CCOc1ccc(OCCC(=O)Nc2ccccc2C(=O)NC2CC2)cc1	.	3	-15%	1%	-28%	-4%
O=c1nc2sc3ccccc3n2c(=O)n1-c1ccc(Cl)cc1	?	-16	?	14%	21µM*	22%
CC[C@@H]1C(c2ccc(F)cc2)=NN(c2ccc(Br)cc2)[C@H]1C(=O)N1CCOC1=O	8%	-74*	?	-23%	?	-16%
CCCCCCCCCC[n+]1cccc(Br)c1	.	.	1.4µM*	.	5µM*	.
CC1CCN(C(=O)CCNS(=O)(=O)c2ccccc2)CC1	?	6	14%	4%	2%	15%
NC(=O)c1ccsc1NC(=O)COC(=O)/C=C/c1ccccc1	?	15	?	1%	18µM*	0%
CCO[C@@H]1OC(C(=O)NCc2ccccc2)=C[C@H](c2ccc(Br)cc2)[C@H]1CCCO	?	0	23µM*	1%	?	0%
CC1(C)Cc2ccccc2C(NNC(=O)c2ccc(Br)o2)=N1	.	0	-20%	11%	-19%	-2%
CCC(C(=O)NCc1ccccc1)n1c(CSCCOc2ccccc2)nc2ccccc21 (centres undefined)	.	-6	23µM*	-4%	?	3%
COc1ccc(Br)cc1CNC(=O)Cn1c(=O)c2cccn2c2ccc(F)cc21	.	.	4.6µM*	.	13µM*	.
CCc1ccc(S(=O)(=O)Nc2cccc(-c3ccc(N4CCOCC4)nn3)c2)cc1	.	.	8.2µM*	.	?	.
Oc1c(Br)cc(C=Nc2ccc3nc(-c4ccccc4)[nH]c3c2)c(O)c1Br	?	32	16µM*	?	15µM*	-20%
SMILES	ELG1 DNA repair	IL-1B inflam inh	DT40 TDP1 CPT	HT1080 IDH1KD tx	TDP1 cell noCPT	HT1080-NT tox
CCCC(=O)NC(=S)Nc1ccc(S(=O)(=O)N2CCc3ccccc32)cc1	.	-23	?	-25%	21µM*	-30%
CC(=O)c1c(N2CCOCC2)nc(=S)n(-c2ccccc2)c1C	9%	24	-6%	?	-5%	-3%
Cc1ccc([C@@H]2CC=C(C(=O)O)[C@H](c3ccc(C(C)(C)C)cc3)N2S(=O)(=O)c2ccc(C)cc2)cc1	?	2	?	?	?	?
Cc1cccc(-c2ccc3c(c2)C2CC3CCN2C(=O)OCc2ccccc2)c1 (centres undefined)	.	3	?	6%	?	12%
C/C(=N\NC(=O)c1ccccc1[N+](=O)[O-])c1ccc(Br)s1	-3%	0	-11%	1%	?	6%
Cc1ccc2c(c1)cc(CN(C)Cc1nc(C)cs1)c(=O)n2C	.	.	0%	.	-20%	.
COc1cccc(NC(=O)Nc2cc(C(=O)O)ccc2N2CC3CC(C2)c2cccc(=O)n2C3)c1 (centres undefined)	-1%	26	13%	-5%	16%	1%
CCn1c(SCC(=O)Nc2c(C#N)cnn2-c2ccccc2)nnc1-c1cccs1	-3%	40	-2%	17%	-22%	12%
CC(C)C1C(C#N)=C(N)Oc2n[nH]c(-c3cccs3)c21 (centres undefined)	-11%	-10	3%	-13%	7%	-6%
COc1cc2ccccc2cc1C(=O)NCC(c1cccs1)N(C)C (centres undefined)	?	-76*	?	?	16µM*	-22%

High-throughput results: PubChem, National Center for Advancing Translational Sciences (NCATS)
